Assay outcomes: PubChem BioAssay, several laboratories
PrPC TRFRET = cell surface PrPC inhibition, primary TR-FRET screen; TR-FRET read-out; inhibition, % at 13.8 µM; 370,000 tested, 0.43% active; AID 720596; in the data active means inhibition above about 24%; further: 0% = median of the test wells and 100% = reference compound wells
Mtb FBA inh = inhibits M. tuberculosis FBA enzyme; AID 588726; inhibition, % at 1 µM; purified M. tuberculosis FBA, fluorescence read-out; P9WQA3; 360,000 tested, 2.3% active;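 further: 0% = vehicle and 100% = reference inhibitor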
Target sequence (P9WQA3 whole entry, looked up): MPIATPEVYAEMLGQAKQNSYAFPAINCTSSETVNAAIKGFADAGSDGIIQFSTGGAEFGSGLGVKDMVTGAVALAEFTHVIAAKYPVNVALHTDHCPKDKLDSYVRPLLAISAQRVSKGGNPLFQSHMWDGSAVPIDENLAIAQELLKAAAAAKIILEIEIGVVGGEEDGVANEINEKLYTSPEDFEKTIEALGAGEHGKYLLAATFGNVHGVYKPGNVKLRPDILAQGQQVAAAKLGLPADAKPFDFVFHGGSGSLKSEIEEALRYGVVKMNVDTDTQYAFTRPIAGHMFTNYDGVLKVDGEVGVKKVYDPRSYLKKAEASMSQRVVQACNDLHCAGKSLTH
TcdB inh = TcdB glycohydrolase inhibition; TcdB glycohydrolase enzymatic assay, plate reader; inhibition, % at 9.99 µM; 350,000 tested, 0.24% active; in the data active means inhibition above about 10%
Y pestis TopoI = inhibitors of Yersinia pestis topoisomerase I; Y. pestis Topo-I cleavage product accumulation, plate reader; activity, % at 10 µM; 360,000 tested, 0.064% active; in the data active means activity above about 50%, passing the limit was not always enough
GDH-TPI counter-1 = counter-screen for M. tuberculosis FBA inhibitors: GDH-TPI coupled enzymes; AID 588335; 360,000 tested, 1.2% active; GDH-TPI coupled enzyme counterscreen, NADH absorbance; inhibition, % at 4.8 µM; in the data active means inhibition above about 30%;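 further: 0% = DMSO wells and 100% = wells lacking the enzyme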
Mtb FBA inh conf = Mtb FBA inhibition, confirmed; shares compounds with Mtb FBA inh; 5,600 tested, 78% active; inhibition, % at 1 µM; purified M. tuberculosis FBA, fluorescence read-out;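 further: 0% = vehicle wells and 100% = reference inhibitor wells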
GDH-TPI counter-2 = counter-screen for M. tuberculosis FBA inhibitors: GDH-TPI coupled enzyme inhibition | AID 652141 | shares compounds with Mtb FBA inh | 5,600 tested, 81% active | GDH-TPI coupled enzyme counterscreen, fluorescence | inhibition, % at 1 µM; in the data active means inhibition above about 10%
Starred values were filed as active, the others as inactive; x = no result shown; + = active, no number. Compounds with a hit are over-represented: about 3.2% of the library has one in this group of screens. Unless noted, no stated cut-off is given here; in the data, active means inhibition above about 27%; inactive means the rest.

SMILES | PrPC TRFRET | Mtb FBA inh | TcdB inh | Y pestis TopoI | GDH-TPI counter-1 | Mtb FBA inh conf | GDH-TPI counter-2
CNc1ccc2ncc(-c3ccccc3NC(C)=O)n2n1 | -6 | 47* | 0 | -1 | 7 | 0 | -4
Cc1ccc(C2N=C(N)Nc3nc(=O)c4ccccc4n32)cc1 (configuration not stated) | 4 | 76* | 1 | 2 | 3 | 9 | 6
Cc1ccc(S(=O)(=O)NCC[C@@H]2CC[C@@H](NC(=O)c3ccccn3)[C@H](CO)O2)cc1 | x | x | 1 | x | x | x | x
CCn1c(SCc2c(Cl)cccc2Cl)nc2nc3c(cc2c1=O)CCCC3 | -5 | 2 | 1 | 0 | -1 | x | x
NC(=O)C1CCN(C(=O)COc2ccc3c4c(c(=O)oc3c2)CCCC4)CC1 | 6 | 79* | 0 | -5 | 24 | 166* | 136*
CC(C)c1nc(NCC2CCCO2)c(C#N)c2c1COC(C)(C)C2 (configuration not stated) | 2 | 55* | x | 15 | 8 | 123* | 101*
CN1CCN(C(=O)[C@@H]2[C@@H](CO)[C@@H]3Cn4c(ccc(C5=CCCC5)c4=O)[C@H]2N3S(C)(=O)=O)CC1 | x | x | -1 | x | x | x | x
CCN1CCc2c(sc3c2c(NCc2ccco2)nc2nnnn23)C1 | -8 | 64* | x | 2 | 8 | 9 | -2
Cc1ccc(-c2nc(C#N)c(NCc3ccco3)o2)cc1 | 5 | 92* | x | 11 | 11 | 54* | 41*
COc1ccc2[nH]c(C(=O)NCCCN3CCCC3=O)c(C)c2c1 | 7 | 58* | 0 | 2 | -1 | -5 | -2
CCOC(=O)N1CCC(NC(=O)c2ccc3c(c2)N=C(C)c2ccccc2S3)CC1 | 6 | 2 | -4 | 17 | 6 | x | x
COc1cc2nc(N3CCNCC3)nc(N)c2cc1OC | 4 | 56* | x | -5 | 4 | 8 | -3
O=C(COc1ccc2ccc(=O)oc2c1)NC1CCCCC1 | -4 | 32* | 0 | -5 | 32* | 105* | 74*
N#Cc1c(Cl)cccc1N1CCSCC1 | -5 | 17 | 1 | x | x | x | x
COc1ccc(-c2cnc3c(c2)CCC3(C#N)C#N)cc1 | 13 | 58* | 1 | -1 | 7 | 50* | 33*
COc1cc(/C=N/NC(=O)c2cc(-c3cccc(Br)c3)nc3ccccc23)cc(OC)c1O | -5 | 2 | 0 | 4 | 24 | x | x
COc1ccc2cc(C(=O)C3CCCN(C(=O)/C=C/c4ccccn4)C3)ccc2c1 (configuration not stated) | -3 | 57* | 2 | 13 | 11 | 55* | 48*
C[C@H](CO)N1C[C@H](C)[C@@H](CN(C)CC2CCOCC2)Oc2cc(-c3cccnc3)ccc2S1(=O)=O | x | x | -6 | x | x | x | x
N#C/C(=C(/O)c1cc2ccccc2o1)c1nc2ccccc2s1 | 2 | 1 | 1 | -1 | 9 | x | x
CC1CCC2(CC1)NC(=O)N(CC(=O)Nc1ccccc1-c1ccccc1)C2=O (configuration not stated) | -7 | 55* | -1 | -14 | 1 | 10 | -4
O=CNc1ccc2c3c(cccc13)-c1ccccc1-2 | 17 | 79* | -2 | 11 | 7 | 70* | 51*
O=C1[C@H]2C(c3ccccc3)=NN(c3ccccc3)[C@H]2C(=O)N1c1ccccc1 | -2 | 31* | 1 | -5 | 1 | 67* | 59*
CCNC(=O)C[C@H]1CC[C@H]2[C@@H](COc3ccc(NC(C)=O)cc3C(=O)N2C)O1 | x | x | 8 | x | x | x | x
CCCCN(CCCC)Cc1cc(=O)oc2cc(OC)c(Cl)cc12 | -9 | 9 | 0 | x | x | x | x
C[C@@H]1CCCCO[C@@H](CN(C)C(=O)Cc2ccccc2)[C@@H](C)CN([C@H](C)CO)C(=O)c2cc(NS(=O)(=O)c3cccs3)ccc2O1 | x | x | -2 | x | x | x | x
SMILES | PrPC TRFRET | Mtb FBA inh | TcdB inh | Y pestis TopoI | GDH-TPI counter-1 | Mtb FBA inh conf | GDH-TPI counter-2
COc1ncc(-c2cccc3nccn23)c(OC)n1 | 3 | 23 | 0 | -1 | 6 | x | x
COc1cc(NS(=O)(=O)c2ccc(NC(=O)c3ccco3)cc2)nc(OC)n1 | -10 | 1 | x | 9 | 5 | x | x
COc1ccc2[nH]c3c(c(=O)c2c1)CCCC3 | 8 | 30* | 0 | x | x | + | 153*
COc1ccc2c3c(n(C)c2c1)[C@H](CO)N(Cc1cc(F)ccc1F)CC31CN(C(C)=O)C1 | x | x | -1 | x | x | x | x
CCCN1C(=O)CN(C2CCCCCC2)C(=O)C1c1ccc(C)cc1 (configuration not stated) | -9 | 2 | x | 15 | 5 | x | x
O=C(NCCN1C(=O)S/C(=C\c2ccc(Cl)cc2)C1=O)c1ccc(F)c(S(=O)(=O)N2CCOCC2)c1 | -4 | -1 | 0 | 0 | 4 | x | x
CCCNC(=O)N1C[C@H]2[C@@H](c3ccccc31)[C@H](CO)N2C(=O)Nc1ccccc1 | x | x | 0 | x | x | x | x
Nc1nc2ncc(CNc3ccc(C(=O)N[C@@H](CCC(=O)O)C(=O)O)cc3)nc2c(=O)[nH]1 | -8 | 44* | 1 | -1 | 17 | 113* | 90*
COc1ccc(CCNc2oc(-c3ccccc3OC)nc2C#N)cc1OC | 3 | 86* | x | 9 | 9 | 96* | 70*
COc1ccc(NC(=O)COc2cc(O)c3c(c2)OC(C)(C)CC3=O)cc1 | 12 | 5 | 2 | 14 | 1 | x | x
COCC(=O)Nc1ccc2c(c1)[C@@H]1C[C@@H](CC(=O)O)O[C@@H](CO)[C@@H]1O2 | x | x | 0 | x | x | x | x
CCCNC(=O)C[C@H]1CC[C@H]2[C@@H](COC[C@H](O)CN2CC2CCCCC2)O1 | x | x | 0 | x | x | x | x
COc1ccc(-c2nnc(-c3cc(OC)c(OC)c(OC)c3)o2)cc1OC | -9 | 89* | x | 5 | 20 | 40* | 28*
CC1CCCC(C)N1C(=O)COc1ccc(C(=O)N/N=C/c2ccc(C(=O)O)cc2)cc1 (configuration not stated) | 4 | 60* | -1 | -3 | -1 | 120* | 97*
OC(c1cccc(Cl)c1)c1ncc(-c2cccc3ccccc23)[nH]1 (configuration not stated) | 11 | 37* | 1 | 2 | 7 | 146* | 103*
O=C(c1ccccc1F)N1C[C@@H]2[C@H](c3ccccc31)[C@H](CO)N2C(=O)c1ccc(F)cc1 | x | x | -8 | x | x | x | x
